Laboratory results from PubChem BioAssay AID504834 (National Center for Advancing Translational Sciences (NCATS), 2011).
About 22,000 (6.9%) of roughly 320,000 compounds were called active. Roughly 27% stayed inconclusive and do not appear here. The call rests on the fitted dose curve; in most records, active means well fitted inhibition curve with a large enough effect; inconclusive means small, poorly fitted or top-dose-only effect, or another doubt; inactive means no such curve, though single readings can be large or run the other way. Shown is part of a subset that was picked to be rich in actives.

Test: Primary qHTS for delayed death inhibitors of the malarial parasite plastid, 96 hour incubation
Conditions: P. falciparum luciferase reporter growth; series mostly up to 28.7 µM; activity change, negative = inhibition: at the top concentration
Procedure, shortened: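 Two-generation exposure (96 h) targets delayed-death phenotype. Reporter parasites carrying integrated firefly luciferase, in red cells at 2% hematocrit and 0.05% parasitemia final, kept at 37 C, 5% CO2; luminescence loss indicates inhibition.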
On the % scale 0 is the no-effect control and ±100 the full control effect; potency means the concentration at half of the fitted maximal effect.

Row | Structure (SMILES) | activity change, negative = inhibition | Potency
1 | Cc1cnc(NC(=O)CSc2nnc(C)s2)s1 | -15.1% (inactive) | 
2 | Cc1ccc(-n2nc3c(=O)n(C(C)C(=O)NCc4ccc5c(c4)OCO5)nc(C)c3c2C)cc1 (stereo not drawn) |  | 1.31 µM (active)
3 | Cc1ccc(NC(=O)COC(=O)CNC(=O)c2ccc(Cl)cc2Cl)cc1S(=O)(=O)N1CCOCC1 | -9.37% (inactive) | 
4 | COc1ccc(C(=O)Nc2ccc(C(=O)NCC3CCCO3)cc2)c(OC)c1OC (stereo not drawn) | -8.54% (inactive) | 
5 | COc1ccc2oc(=O)cc(-c3cc4ccccc4o3)c2c1 | 19.1% (inactive) | 
6 | COc1ccc(CNc2nnnn2C)cc1 | -14.9% (inactive) | 
7 | Cc1ccc(NS(=O)(=O)c2cc3c(cc2C)NC(=O)CO3)cc1 | 18.2% (inactive) | 
8 | COc1ccc2[nH]c(C(=O)Nc3ccccc3Cl)cc2c1 | 103% (inactive) | 
9 | CN(C(=O)CN1C(=O)S/C(=C\c2ccccc2F)C1=O)C1CCS(=O)(=O)C1 (stereo not drawn) | 6.95% (inactive) | 
10 | O=C(CNC(=O)c1ccccc1Br)NNC(=O)c1cccs1 | 11.1% (inactive) | 
11 | CN(CC(=O)Nc1ccc(F)c(F)c1F)C(=O)C1CC(=O)N(C2CCCC2)C1 (stereo not drawn) | 51.1% (inactive) | 
12 | COc1ccc(-c2onc3ccc(C(C)=O)cc23)cc1 | 25.1% (inactive) | 
13 | Cc1cccc(-n2ncc(Cl)c(Cl)c2=O)c1 | -4.47% (inactive) | 
14 | Cc1ccc(OCc2cc(C(=O)N(C)CCc3ccccc3)no2)cc1C |  | 13.1 µM (active)
15 | CCOC(=O)N1CCN(C(=O)CSc2nnc(-c3c[nH]c4ccccc34)n2CCOC)CC1 | 0.202% (inactive) | 
16 | CCCc1cc(=O)[nH]c2nnc(SCC(=O)Nc3nnc(SCC)s3)n12 | 14.6% (inactive) | 
17 | CC1CCCCN1S(=O)(=O)c1ccc(S(=O)(=O)N(CC(=O)Nc2ccccc2)Cc2cccs2)cc1 (stereo not drawn) |  | 4.65 µM (active)
18 | CCC1(c2ccccc2)C(=O)NC(=O)N(C)C1=O (stereo not drawn) |  | 15.1 µM (active)
19 | Cc1ccc(OCCCC(=O)Nc2ccc(S(=O)(=O)Nc3cc(C)nc(C)n3)cc2)cc1 | 2.09% (inactive) | 
20 | CCOC(=O)c1ccc(N2C(=O)CC(N3CCN(C(=O)c4ccccc4)CC3)C2=O)cc1 (stereo not drawn) | 25.2% (inactive) | 
21 | CCO[C@H]1OC(C(=O)N2CCN(Cc3ccccc3)CC2)=C[C@@H](c2cn(C(C)=O)c3ccccc23)[C@@H]1CCCO |  | 9.28 µM (active)
22 | CC(CC(=O)N1CCN(c2ccccc2)CC1)c1ccccc1 (stereo not drawn) | 20.5% (inactive) | 

Row | Structure (SMILES) | activity change, negative = inhibition | Potency
23 | Cc1ccc(-n2ccc(=O)c(C(=O)O)n2)cc1 | -10.7% (inactive) | 
24 | COc1ccc(N(C)C(=O)C2CCN(S(=O)(=O)c3cccc4nsnc34)CC2)cc1 | 43.7% (inactive) | 
25 | COc1ccc(OC)c(CCNC(=O)c2nn(C)c3c2CS(=O)(=O)c2ccccc2-3)c1 | 32.5% (inactive) | 
26 | O=C(Cn1c(-c2ccccn2)nc2ccccc21)NCCN1CCOCC1 | -0.622% (inactive) | 
27 | CCOC(=O)C1=C(c2ccc(OC)cc2)C(=O)c2ccccc2C1=O | 2.89% (inactive) | 
28 | O=C(NN1C(=O)C2C3C=CC(O3)C2C1=O)c1ccccc1 (stereo not drawn) |  | 11.7 µM (active)
29 | CCOC(=O)c1sc(NC(=O)c2sc(C)nc2C)nc1C | 32.2% (inactive) | 
30 | c1ccc(C2CCC(N3CCC(N4CCCCC4)CC3)CC2)cc1 (stereo not drawn) |  | 2.62 µM (active)
31 | O=C(C1CCN(S(=O)(=O)c2ccc(Br)s2)CC1)N1CCN(C2CCCCC2)CC1 |  | 4.65 µM (active)
32 | Cc1cccc(C(=O)OC(C)CN2CCN(C)CC2)c1 (stereo not drawn) | 46.6% (inactive) | 
33 | Cc1ccc(SCC(=O)Nc2ncc(C)s2)cc1 | 3.99% (inactive) | 
34 | O=C(COC(=O)c1ccccc1Br)Nc1nnc(-c2ccccc2)o1 | 6.55% (inactive) | 
35 | COc1ccc(-c2cnc(SCCNC(=O)c3ccc4c(c3)OCO4)[nH]2)cc1 | -6.78% (inactive) | 
36 | O=C(c1ccco1)N1CCN(Cc2cccc(C(F)(F)F)c2)CC1 | 13.8% (inactive) | 
37 | Cc1ccccc1N1CCN(CCCN2C(=O)C3CCCCN3C2=O)CC1 (stereo not drawn) | 7.49% (inactive) | 
38 | O=C(c1cc(COc2ccc(F)c(F)c2)on1)N1CCOCC1 | -9.89% (inactive) | 
39 | COCCNC(=O)COc1ccc(C)c(C)c1 | 24.7% (inactive) | 
40 | CN(C)C(CNC(=O)c1ccc(OCc2cn3ccccc3n2)cc1)c1ccco1 (stereo not drawn) | 19.2% (inactive) | 
41 | CN(C)S(=O)(=O)c1ccc(N2CCCC2)c(C(=O)Nc2cccc(F)c2)c1 | 86.2% (inactive) | 
42 | CCOC(=O)C1=C(c2ccccc2)NC(=O)NC1c1cc(OCC)c(O)c([N+](=O)[O-])c1 (stereo not drawn) | -18.3% (inactive) | 
43 | COc1ccc(CCNc2ncnc3c2nnn3Cc2ccccc2)cc1 |  | 2.94 µM (active)
44 | O=C(COc1ccc(Cl)cc1)Nc1ccc2c(c1)OCO2 | 45.3% (inactive) | 

Row | Structure (SMILES) | activity change, negative = inhibition | Potency
45 | Cc1cc(S(=O)(=O)N2CCOCC2)ccc1OCC(=O)Nc1cccc(C(F)(F)F)c1 | 41.3% (inactive) | 
46 | CCn1c(SCC(=O)Nc2ccc(OC)c(OC)c2)nnc1-c1c[nH]c2ccccc12 |  | 11.7 µM (active)
47 | O=C(CCNC(=O)c1ccc(Br)cc1)NCCCc1ccccc1 | 20.7% (inactive) | 
48 | CN1C/C(=C/c2cccs2)C(=O)/C(=C\c2cccs2)C1 | -17.4% (inactive) | 
49 | CSC(=S)N/N=C/c1c[nH]c2ccccc12 | 18.9% (inactive) | 
50 | COc1ccc(C(=O)CCc2ccccc2O)c(OC)c1 | 46.9% (inactive) | 
51 | CCC(CC)c1nnc(NC(=O)C2CCN(C(=O)c3ccco3)CC2)s1 | 12.9% (inactive) | 
52 | CC(C)c1ccc(S(=O)(=O)NC2CCCC2)cc1 | 53.9% (inactive) | 
53 | COc1cc(C(=O)NCC2(c3ccccc3)CCCC2)ccc1OC(C)C | 33% (inactive) | 
54 | NC(=O)C1CCN(C(=O)/C(=C/c2ccco2)NC(=O)c2ccccc2)CC1 | -2.21% (inactive) | 
55 | Cc1ccc(CSc2nsc(C)c2C#N)cc1 | 15.2% (inactive) | 
56 | CC(OC(=O)CCCc1c[nH]c2ccccc12)C(=O)Nc1ccc(S(N)(=O)=O)cc1 (stereo not drawn) | 18.9% (inactive) | 
57 | CC(=O)N=c1ncn(CC(COC(C)=O)OC(C)=O)c2nc[nH]c12 (stereo not drawn) |  | 7.38 µM (active)
58 | Cc1ccccc1CN1CCC(C(=O)Nc2ccc(Oc3cccnc3)cc2)CC1 | -25.5% (inactive) | 
59 | CC1CCCC(NC(=O)c2cc(-c3ccncc3)nc3ccccc23)C1C (stereo not drawn) | -15.3% (inactive) | 
60 | CCOC(=O)CN1CCC(c2ccccc2)CC1 | -21.3% (inactive) | 
61 | CCCC(O)(CCC)C(=O)NN(C(=O)CCl)c1cccc(C)c1 |  | 1.04 µM (active)
62 | O=C(NCCN1CCOCC1)c1cc(Sc2cccc(Cl)c2)nc2ccccc12 |  | 5.22 µM (active)
63 | CCOc1ccc(N/C(N)=N/c2nc(C)c(C)c(=O)[nH]2)cc1 | -14.9% (inactive) | 
64 | COc1cc(/C(=C/c2ccccc2)c2ccccc2)c2c(c1)oc1ccccc12 |  | 13.1 µM (active)
65 | COc1ccc(-n2nnnc2CNC(=O)c2ccc3ccccc3c2)cc1 | -2.21% (inactive) | 
66 | Cc1onc(-c2c(Cl)cccc2Cl)c1C(=O)c1c[nH]c(C(=O)NC2CC2)c1 | -20.4% (inactive) | 

Row | Structure (SMILES) | activity change, negative = inhibition | Potency
67 | CCCCC(c1nnnn1CS(=O)(=O)c1ccc(C)cc1)N1CCC(C(N)=O)CC1 (stereo not drawn) | -0.154% (inactive) | 
68 | CCOc1ccc(C(=O)CCN2CCOCC2)cc1 | -16.3% (inactive) | 
69 | Cc1nnc2n1N=C(c1ccc3c(c1)NC(=O)CO3)CS2 | -25.6% (inactive) | 
70 | Cc1nc(-c2ccc(Cl)cc2)sc1C1(C)CC(c2ccccc2F)=NO1 (stereo not drawn) | 24.9% (inactive) | 
71 | O=C(C1CC(=O)N(C2CCCC2)C1)N1CCN(c2cccc(C(F)(F)F)c2)CC1 (stereo not drawn) | -14.5% (inactive) | 
72 | Cn1cnnc1Sc1ccc(CN2CCN(C3CCCC3)C(CCO)C2)o1 (stereo not drawn) | 1.4% (inactive) | 
73 | Cc1ccc(C)c(S(=O)(=O)Nc2cccc(-n3cnnn3)c2)c1 | 1.62% (inactive) | 
74 | COc1ccccc1C(=O)NN1C(=O)C2C3C=CC(O3)C2C1=O (stereo not drawn) | 12.9% (inactive) | 
75 | CCOC(=O)N1CCN(C(=O)C2CCN(S(=O)(=O)c3cc(Cl)ccc3OCC)CC2)CC1 | 38.7% (inactive) | 
76 | CC(C)[C@@H](C(=O)O)N(Cc1cccc(CN([C@H](C(=O)O)C(C)C)S(C)(=O)=O)c1)S(C)(=O)=O | -22.1% (inactive) | 
77 | CC(C)C(c1nnnn1C1CCCCC1)N1CCN(C(=O)c2ccco2)CC1 (stereo not drawn) | -2% (inactive) | 
78 | COc1ccc(C2=NOC(COC(=O)c3ccc4ccccc4n3)C2)cc1 (stereo not drawn) | 18.8% (inactive) | 
79 | CC1CCCC(C)N1C(=O)COC(=O)COc1ccccc1C#N (stereo not drawn) | -0.308% (inactive) | 
80 | Cc1ccsc1C(=O)OCC(=O)Nc1cccc(F)c1 | 133% (inactive) | 
81 | O=S(=O)(c1ccc(Cl)s1)N1CCC2(CC1)OCCO2 | -6% (inactive) | 
82 | CCC(C)(C)NC(=O)CN(C(=O)CCC(=O)Nc1nccs1)c1ccc2c(c1)OCO2 | -16.6% (inactive) | 
83 | COc1ccccc1N(CC(=O)Nc1ccccc1C(=O)N1CCCC1)S(C)(=O)=O |  | 9.28 µM (active)
84 | CCc1nnc(NC(=O)CCC(=O)N2CCN(c3cc(C)ccc3C)CC2)s1 | 5.92% (inactive) | 
85 | O=C(N/N=C/c1c[nH]c2ccccc12)c1cc2ccccc2o1 | -4.84% (inactive) | 
86 | Cc1ccccc1OCC(=O)NNC(=O)c1cc(S(=O)(=O)N(C)C)ccc1N1CCCC1 | 4.87% (inactive) | 
87 | COc1ccc(C(CC(=O)O)NC(=O)Cc2ccccc2)cc1 (stereo not drawn) |  | 2.94 µM (active)
88 | O=C(NN1C(=O)C2C3C=CC(O3)C2C1=O)c1ccncc1 (stereo not drawn) | 31.8% (inactive) | 

Row | Structure (SMILES) | activity change, negative = inhibition | Potency
89 | Cc1ccc(NC(=O)COc2ccc(-n3ccnc3)cc2)cc1Cl |  | 2.94 µM (active)
90 | Cc1c(C=O)n(C)n(-c2ccccc2)c1=O | 30.2% (inactive) | 
91 | O=S(=O)(NC1CCCCC1N1CCC(O)CC1)c1ccc(Cl)cc1 (stereo not drawn) | 23.1% (inactive) | 
92 | CCn1c(=O)c(C(=O)NCc2ccc3c(c2)OCO3)c(O)c2ccccc21 | 12.7% (inactive) | 
93 | CC1CN(C(=O)COC(=O)c2cccc(NS(=O)(=O)c3ccccc3)c2)CC(C)O1 (stereo not drawn) | -10.8% (inactive) | 
94 | CCCCn1c(SCC(=O)N2CCC(C(=O)OCC)CC2)nc2cc(S(N)(=O)=O)ccc21 |  | 13.1 µM (active)
95 | O=C(Nc1cccnc1)c1cccc(S(=O)(=O)N2CCCC2)c1 | 22.3% (inactive) | 
96 | O=C(CN1CCCCCC1)Nc1ccc(Br)cc1[N+](=O)[O-] | 69.6% (inactive) | 
97 | CC12CCC(C(=O)N(c3cccc(Cl)c3)C1=O)C2(C)C (stereo not drawn) | 86.3% (inactive) | 
98 | Clc1ccc(-c2csc(-c3ccncc3)n2)cc1 |  | 0.185 µM (active)
99 | CC[N+](CC)(CC)CCCCCCCCCC[N+](CC)(CC)CC |  | 0.37 µM (active)
100 | COc1ccc(CNC(=O)CCN2C(=O)c3ccccc3C2=O)cc1 | -6.81% (inactive) | 
101 | COC(OC)c1ccnc(SCc2ccccc2Cl)n1 | 4.36% (inactive) | 
102 | COc1ccc2c(c1)C(C)=CC(C)(C)N2C(=O)CNCc1ccc2c(c1)OCO2 | 42.6% (inactive) | 
103 | Cc1ccc(OCc2nnc(SC3CCc4ccccc4C3=O)n2C)cc1 (stereo not drawn) |  | 13.1 µM (active)
104 | Cc1cccc(NC(=O)c2ccc3ccccc3n2)n1 | 32% (inactive) | 
105 | O=C(CCN1CCCO1)N1CCCC(N2CCN(c3cccc(C(F)(F)F)c3)CC2)C1 (stereo not drawn) | -24.3% (inactive) | 
106 | CC(C)(C)c1nc(NCC2CCCO2)c2nnn(Cc3ccccc3)c2n1 (stereo not drawn) | -41.5% (inactive) | 
107 | COC(=O)CNS(=O)(=O)c1ccc(OC)cc1 | 3.86% (inactive) | 
108 | COc1ccc(S(=O)(=O)NCCc2cc3ccc(C)c(C)c3[nH]c2=O)cc1 |  | 8.28 µM (active)
